Records with an inconclusive call do not appear. Activity calls are given as the source filed them. Unless noted, calls follow the shape of the dose curve; as a rule, active = well fitted curve in the direction sought with a large enough effect in the repeat runs; inconclusive = weak or mixed curves; inactive = no such curve, though single readings can be large; an effect the other way counts as inactive or inconclusive.

Experiment [1] in a line: qHTS assay to identify small molecule antagonists of the glucocorticoid receptor (GR) signaling pathway - cell viability counter screen (AID 720693). Also: nearly all actives have a fitted effect of over 55% in size. A general note: qHTS replaces the single test concentration by a dilution series.
Experiment [2] is described as follows: qHTS assay for identifying genotoxic compounds that show differential cytotoxicity against isogenic chicken DT40 cell lines with known DNA damage response pathways - wild type cell line (AID 743012). Also: nearly all actives have a fitted effect of over 60% in size. Also: potency is read from the fitted curve at half-maximal effect. In a few lines:
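Luminescent ATP viability signal (CellTiter-Glo, 30 min RT) recorded after wild type DT40 cells were incubated with compounds for 40 h at 37 C/5% CO2.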

Experiment [3] is described as follows: qHTS assay for identifying genotoxic compounds that show differential cytotoxicity against isogenic chicken DT40 cell lines with known DNA damage response pathways - Rev3 mutant cell line (AID 743014). Also: nearly all actives have a fitted effect of over 55% in size. Also: potency is read from the fitted curve at half-maximal effect.
The nature of experiment [4]: qHTS assay for identifying genotoxic compounds that show differential cytotoxicity against isogenic chicken DT40 cell lines with known DNA damage response pathways - Rad54/Ku70 mutant cell line (AID 743015). Also: nearly all actives have a fitted effect of over 60% in size. Also: potency is read from the fitted curve at half-maximal effect.
A short description of experiment [5]: qHTS assay to identify small molecule antagonists of the androgen receptor (AR) signaling pathway - cell viability counter screen (AID 743033; also: nearly all actives have a fitted effect of over 45% in size).
The nature of experiment [6]: qHTS assay to identify small molecule antagonists of the androgen receptor (AR) signaling pathway using the MDA cell line - cell viability counter screen (AID 743041; also: nearly all actives have a fitted effect of over 45% in size). The gist of the method:
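Compound exposure lasted 16 h at 37C in MDA-kb2 AR-luc cells stimulated with R1881. Protease-based CellTiter-Fluor reagent was applied for the final 30 min and fluorescence measured.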

Experiment [7] is described as follows: qHTS assay to identify small molecule antagonists of the thyroid receptor (TR) signaling pathway - cell viability counter screen (AID 743064). Also: nearly all actives have a fitted effect of over 50% in size. The gist of the method: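 In-well cytotoxicity read by CellTiter-Fluor (30 min, 37 C) following 23.5 h exposure of GH3 cells bearing a TRE-luciferase sensor. Compounds were added alongside 1 nM (final) T3 to drive TR transactivation.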

The nature of experiment [8]: qHTS assay to identify small molecule antagonists of the thyroid receptor (TR) signaling pathway (AID 743065). Also: series mostly up to about 70 µM; nearly all actives have a fitted effect of over 55% in size. In a few lines: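 GH3.TRE-Luc rat pituitary cells (two TREs driving luciferase) were dosed with compound, then stimulated with 1 nM T3 (final) for 23.5 h at 37 C. ONE-Glo luminescence was the read-out, with CellTiter-Fluor fluorescence as the cytotoxicity counter-screen.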

Experiment [9] concerns thyroid hormone receptor (rat, GH3 cells). The experiment is described as follows: qHTS assay to identify small molecule agonists of the thyroid receptor (TR) signaling pathway (AID 743066; calls by dose curve).
In experiment [10] the target is Estrogen receptor (Homo sapiens) (UniProt P03372). Put plainly: qHTS assay to identify small molecule antagonists of the estrogen receptor alpha (ER-alpha) signaling pathway (AID 743069; active = well fitted curve in the direction sought with a large enough effect in the signal ratio in the repeat runs, not every such curve was filed as active; the % refers to the signal ratio). In a few lines: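 In this cell-based reporter format, GripTite HEK293 cells harbouring ER-alpha-UAS-bla were grown overnight with 2% charcoal-stripped FBS, dosed with DMSO-dissolved compounds, then challenged with 17beta-estradiol. After 18 hr at 37C, beta-lactamase activity was detected by FRET fluorescence.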

A short description of experiment [11]: qHTS assay to identify small molecule antagonists of the estrogen receptor alpha (ER-alpha) signaling pathway - cell viability counter screen (AID 743074; calls by dose curve; also: nearly all actives have a fitted effect of over 45% in size).
Experiment [12] has as its target Estrogen receptor (Homo sapiens) (UniProt P03372). The experiment is described as follows: qHTS assay to identify small molecule agonists of the estrogen receptor alpha (ER-alpha) signaling pathway (AID 743075; calls by dose curve).
Experiment [13] shares this target. The experiment is described as follows: qHTS assay to identify small molecule agonists of the estrogen receptor alpha (ER-alpha) signaling pathway using the BG1 cell line (AID 743079). Also: nearly all actives have a fitted effect of over 20% in size. Also: potency is read from the fitted curve at half-maximal effect.
Experiment [14] is described as follows: qHTS assay to identify small molecule antagonists of the estrogen receptor alpha (ER-alpha) signaling pathway using the BG1 cell line (AID 743080; calls by dose curve;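 also: BG1 cells stimulated with 17beta-estradiol alongside compound; series mostly up to about 70 µM; nearly all actives have a fitted effect of over 25% in size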). In a few lines:
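Readout is ONE-Glo luminescence, taken 30 min at room temperature after reagent addition, preceded by a CellTiter-Fluor viability read; BG1-Luc-4E2 cells had received compound and 17beta-estradiol for 21.5 h at 37 C.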

Experiment [15] can be described thus: qHTS assay to identify small molecule antagonists of the estrogen receptor alpha (ER-alpha) signaling pathway using the BG1 cell line - cell viability counter screen (AID 743081).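 Also: compound given together with 17beta-estradiol as the ER stimulus; series mostly up to about 70 µM; nearly all actives have a fitted effect of over 45% in size.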
For another experiment, the target named is Aromatase (Homo sapiens) (UniProt P11511). The experiment is described as follows: qHTS assay to identify aromatase inhibitors (AID 743083). Also: series mostly up to about 70 µM; nearly all actives have a fitted effect of over 55% in size.
For experiment [16], the target named is Androgen receptor (Homo sapiens) (UniProt P10275). Put plainly: qHTS assay to identify small molecule agonists of the androgen receptor (AR) signaling pathway (AID 743036; active = well fitted activation curve with a large enough effect in the signal ratio in the repeat runs, with a control signal flat, not every such curve was filed as active; the % refers to the signal ratio). The gist of the method: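 Activation was read as beta-lactamase FRET signal from LiveBLAzer B/G substrate, added for 2 h at room temperature. Before that, GeneBLAzer AR-UAS-bla GripTite (HEK293) cells had 16 h compound exposure at 37C.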

For experiment [17] the target is unchanged. The experiment is described as follows: qHTS assay to identify small molecule agonists of the androgen receptor (AR) signaling pathway using the MDA cell line (AID 743040; also: nearly all actives have a fitted effect of over 20% in size; also: potency is read from the fitted curve at half-maximal effect). The gist of the method:
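Testing was done with the MDA-kb2 AR-luc line, a human breast carcinoma stably transfected with MMTV-luciferase containing AR and GR response elements. Cells were exposed 16 h at 37C before ONE-Glo luminescence detection.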

The target is the same in experiment [18]. The experiment is described as follows: qHTS assay to identify small molecule antagonists of the androgen receptor (AR) signaling pathway using the MDA cell line (AID 743042; also: nearly all actives have a fitted effect of over 55% in size). The gist of the method: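 MDA-kb2 breast carcinoma cells carrying MMTV-luciferase (AR/GR responsive) were co-treated with compounds and the agonist R1881 for 16 h at 37C. Inhibition read as ONE-Glo luminescence; CellTiter-Fluor fluorescence measured in parallel for cytotoxicity.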

Chain of Estrogen receptor (Homo sapiens) (P03372 whole entry, looked up): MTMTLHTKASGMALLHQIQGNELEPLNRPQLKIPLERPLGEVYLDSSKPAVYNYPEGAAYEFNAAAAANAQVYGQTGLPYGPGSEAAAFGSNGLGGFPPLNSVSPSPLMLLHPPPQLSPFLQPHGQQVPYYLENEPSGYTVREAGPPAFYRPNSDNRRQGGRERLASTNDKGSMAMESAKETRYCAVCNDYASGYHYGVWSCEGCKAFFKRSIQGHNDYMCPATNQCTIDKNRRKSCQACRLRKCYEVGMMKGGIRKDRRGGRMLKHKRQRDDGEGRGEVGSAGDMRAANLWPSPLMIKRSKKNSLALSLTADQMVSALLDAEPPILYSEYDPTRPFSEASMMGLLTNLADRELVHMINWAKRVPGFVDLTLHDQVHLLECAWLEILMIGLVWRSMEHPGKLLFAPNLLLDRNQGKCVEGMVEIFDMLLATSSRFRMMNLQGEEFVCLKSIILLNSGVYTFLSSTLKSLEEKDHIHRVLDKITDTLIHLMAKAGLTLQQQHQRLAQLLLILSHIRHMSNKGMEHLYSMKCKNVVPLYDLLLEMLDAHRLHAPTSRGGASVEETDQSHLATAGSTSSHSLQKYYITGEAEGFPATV
Chain of Androgen receptor (Homo sapiens) (P10275 whole entry, looked up): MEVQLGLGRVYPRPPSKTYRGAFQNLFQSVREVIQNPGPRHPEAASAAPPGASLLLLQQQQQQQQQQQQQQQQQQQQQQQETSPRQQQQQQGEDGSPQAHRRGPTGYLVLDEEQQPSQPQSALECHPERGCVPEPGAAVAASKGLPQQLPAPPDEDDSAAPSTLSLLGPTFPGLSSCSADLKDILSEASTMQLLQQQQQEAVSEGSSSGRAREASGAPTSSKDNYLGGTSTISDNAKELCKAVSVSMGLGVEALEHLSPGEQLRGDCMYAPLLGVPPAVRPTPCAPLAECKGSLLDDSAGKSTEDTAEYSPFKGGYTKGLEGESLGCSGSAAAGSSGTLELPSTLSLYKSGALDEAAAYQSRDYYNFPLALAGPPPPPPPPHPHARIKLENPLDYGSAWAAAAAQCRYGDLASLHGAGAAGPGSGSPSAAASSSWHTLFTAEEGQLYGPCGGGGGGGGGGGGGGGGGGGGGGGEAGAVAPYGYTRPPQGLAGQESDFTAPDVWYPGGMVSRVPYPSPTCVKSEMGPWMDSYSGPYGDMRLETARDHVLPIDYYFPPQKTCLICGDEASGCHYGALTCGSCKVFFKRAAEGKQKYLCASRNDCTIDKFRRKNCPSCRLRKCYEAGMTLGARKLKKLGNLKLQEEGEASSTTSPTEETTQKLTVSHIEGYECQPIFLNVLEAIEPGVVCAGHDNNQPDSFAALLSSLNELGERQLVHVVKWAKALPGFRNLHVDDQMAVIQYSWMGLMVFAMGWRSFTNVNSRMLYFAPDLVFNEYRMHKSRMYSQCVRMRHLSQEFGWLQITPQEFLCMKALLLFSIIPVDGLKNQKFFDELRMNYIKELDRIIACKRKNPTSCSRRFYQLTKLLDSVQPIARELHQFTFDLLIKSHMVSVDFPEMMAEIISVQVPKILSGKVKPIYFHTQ
Chain of Aromatase (Homo sapiens) (P11511 whole entry, looked up): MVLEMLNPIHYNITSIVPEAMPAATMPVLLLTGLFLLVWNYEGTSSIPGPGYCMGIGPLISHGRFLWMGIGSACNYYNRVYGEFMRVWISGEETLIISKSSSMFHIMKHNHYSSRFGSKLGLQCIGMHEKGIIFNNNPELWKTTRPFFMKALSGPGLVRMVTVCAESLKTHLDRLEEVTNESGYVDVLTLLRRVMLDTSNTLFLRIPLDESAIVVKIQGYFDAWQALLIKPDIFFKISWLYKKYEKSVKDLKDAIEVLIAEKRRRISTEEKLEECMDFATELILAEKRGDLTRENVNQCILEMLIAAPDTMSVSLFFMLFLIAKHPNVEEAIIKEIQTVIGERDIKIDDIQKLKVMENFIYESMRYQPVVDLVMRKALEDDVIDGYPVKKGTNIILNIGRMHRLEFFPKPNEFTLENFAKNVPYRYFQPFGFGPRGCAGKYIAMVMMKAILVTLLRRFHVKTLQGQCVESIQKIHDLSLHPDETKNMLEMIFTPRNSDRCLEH

As to `Cc1c(-c2ccccc2)oc2c(C(=O)OCCN3CCCCC3)cccc2c1=O`, the result in [1], in experiment [5], in [9], in experiment [12] and in experiment [14] was inactive. Moreover, the Potency result in [2], in experiment [3], in [4], in [6], in experiment [7] and in [8] was “inactive” throughout. Also, the Potency entry in experiment [10], in experiment [11], in experiment [13] and in experiment [15] was “inactive” throughout.

With `Oc1ccccc1F`, the compound was called inactive in experiment [1], in experiment [5], in experiment [9], in experiment [12] and in experiment [14]. For the same compound, the Potency entry in experiment [2], in experiment [3], in experiment [4], in [6], in experiment [7] and in experiment [8] was “inactive” throughout. Besides, the Potency entry (in [10]; in [11]; in experiment [13]; in [15]; in the experiment with Aromatase (Homo sapiens)) was “inactive” each time.

`CCC/C=C/CO`: the call in experiment [1], in experiment [5], in experiment [9], in [12] and in experiment [14] was inactive. Moreover, the Potency entry in [2], in experiment [3], in [4], in experiment [6], in experiment [7] and in experiment [8] was “inactive” in each case. Also, the Potency result in experiment [11], in experiment [13] and in experiment [15] was “inactive” each time.

Regarding `O=C(O)C(=O)Cc1c[nH]c2ccccc12`, the result in experiment [1], in experiment [5] and in experiment [12] was inactive. For the same compound, the Potency entry in experiment [2], in experiment [3], in [4], in experiment [6], in experiment [7] and in experiment [10] was “inactive” each time. Also, the Potency result (in experiment [11]; in experiment [13]; in experiment [15]; in the experiment with Aromatase (Homo sapiens)) was “inactive” throughout.

Turning to `CC1=C2[C@H](/C=C(\C)C(=O)O)CC[C@@H](C)[C@H]2CC1`, the compound was called inactive in experiment [1], in experiment [5], in experiment [16], in [18], in experiment [9] and in [12]. Besides, the compound was called inactive in experiment [14]. Moreover, the Potency entry in experiment [2], in experiment [3], in experiment [4], in [17], in experiment [6] and in [7] was “inactive” in each case. Also, the Potency result (in experiment [8]; in experiment [11]; in [15]; with Aromatase (Homo sapiens)) was “inactive” in each case.

For `CCCCC(CC)COC(=O)COc1cc(Cl)c(Cl)cc1Cl` (stereo not drawn), the compound was called inactive in experiment [1], in experiment [5], in [9], in experiment [12] and in experiment [14]. For the same compound, the Potency entry in experiment [2], in [3], in experiment [4], in [6], in experiment [8] and in experiment [10] was “inactive” each time. Moreover, the Potency result (in experiment [11]; in experiment [13]; in experiment [15]; with Aromatase (Homo sapiens)) was “inactive” each time.

For the compound `Cc1ccc([N+](=O)[O-])cc1Cl`, the call in [1], in experiment [5] and in experiment [9] was inactive. In addition, the Potency result in [2], in [3], in experiment [4], in experiment [6], in [7] and in experiment [8] was “inactive” each time. For the same compound, the Potency entry (in experiment [11]; in experiment [15]; in the experiment with Aromatase (Homo sapiens)) was “inactive” throughout.

With `CCCCc1ccc2nc(NC(=O)OC)[nH]c2c1`, the compound was classed as inactive in experiment [1], in [5] and in [18]. Also, the Potency is 56.9 nM (active) in [2]; 80.4 nM (active) in experiment [3]; 114 nM (active) in experiment [4]; 5070 nM (active) in experiment [17]; 2270 nM (active) in experiment [13]. For the same compound, the Potency entry (in experiment [6]; in experiment [10]; in experiment [15]; with Aromatase (Homo sapiens)) was “inactive” each time.

As for `CCCOCCC`, the call in [1], in experiment [5], in experiment [12] and in experiment [14] was inactive. Moreover, the Potency entry in experiment [2], in experiment [3], in [4], in experiment [6], in [7] and in experiment [10] was “inactive” throughout. Also, the Potency result (in experiment [11]; in experiment [13]; in [15]; with Aromatase (Homo sapiens)) was “inactive” in each case.

The values are drawn from PubChem BioAssay (Tox21).
